Assay results reported in PMC11006913.
Substitutions are numbered along the chain they refer to.

Experiments:
Test in all cases: PBM; 200 nM protein, PBS
Settings in all cases: dsDNA, one strand shown
VENTX = target: T1, VENTX (Homo sapiens, UniProt O95231 78-163, Y115F)
T1 sequence: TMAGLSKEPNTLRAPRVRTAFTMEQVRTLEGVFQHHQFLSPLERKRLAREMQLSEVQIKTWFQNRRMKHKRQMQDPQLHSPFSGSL

PAX4 [1] = target: T2, PAX4 (Homo sapiens, UniProt O43316 9-242)
T2 sequence: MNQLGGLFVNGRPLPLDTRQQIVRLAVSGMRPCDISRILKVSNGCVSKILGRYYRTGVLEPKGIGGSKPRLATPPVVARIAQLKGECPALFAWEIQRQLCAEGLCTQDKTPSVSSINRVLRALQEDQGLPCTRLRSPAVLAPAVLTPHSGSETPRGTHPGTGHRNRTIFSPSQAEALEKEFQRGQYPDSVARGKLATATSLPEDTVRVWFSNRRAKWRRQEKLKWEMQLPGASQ

ALX3 [2] = target: ALX3 (Homo sapiens, UniProt O95076 139-225, N203Q)
ALX3 [3] = target: ALX3 (Homo sapiens, UniProt O95076 139-225)
ALX3 [4] = target: ALX3 (Homo sapiens, UniProt O95076 139-225, N203S)
SIX6 [5] = target: T3, SIX6 (Homo sapiens, UniProt O95475 114-200, T165P)
T3 sequence: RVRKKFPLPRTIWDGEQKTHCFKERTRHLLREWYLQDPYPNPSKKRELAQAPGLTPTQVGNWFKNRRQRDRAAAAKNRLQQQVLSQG

SIX6 [6] = target: T4, SIX6 (Homo sapiens, UniProt O95475 114-200, T139Q)
T4 sequence: T3 sequence with T26Q, P52T

SIX6 [7] = target: T5, SIX6 (Homo sapiens, UniProt O95475 114-200, L167M)
T5 sequence: T3 sequence with P52T, L54M

PAX4 [8] = target: T6, PAX4 (Homo sapiens, UniProt O43316 9-242, F177V)
T6 sequence: T2 sequence with F169V

PAX4 [9] = target: T7, PAX4 (Homo sapiens, UniProt O43316 9-242, F177Y)
T7 sequence: T2 sequence with F169Y

ALX1 [10] = target: ALX1 (Homo sapiens, UniProt Q15699 118-204, L144V)
ALX1 [11] = target: ALX1 (Homo sapiens, UniProt Q15699 118-204, L144R)
ALX1 [12] = target: ALX1 (Homo sapiens, UniProt Q15699 118-204)
PITX2 = PITX2 (Homo sapiens, UniProt Q99697 72-157)
PAX4 [13] = target: T8, PAX4 (Homo sapiens, UniProt O43316 9-242, R227W)
T8 sequence: T2 sequence with R219W

HOXA2 [14] = target: HOXA2 (Homo sapiens, UniProt O43364 129-215, R185T)
MSX2 = MSX2 (Homo sapiens, UniProt P35548 130-214, R199I)
HOXA2 [15] = target: HOXA2 (Homo sapiens, UniProt O43364 129-215, R185K)
NKX2-4 = target: T9, NKX2-4 (Homo sapiens, UniProt Q9H2Z4 175-261)
T9 sequence: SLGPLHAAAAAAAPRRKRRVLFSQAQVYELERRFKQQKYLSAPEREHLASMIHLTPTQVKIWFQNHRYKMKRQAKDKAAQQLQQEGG

SIX6 [16] = target: T10, SIX6 (Homo sapiens, UniProt O95475 114-200, L143I)
T10 sequence: T3 sequence with L30I, P52T

Chain of ALX3 (Homo sapiens, UniProt O95076 139-225, N203Q) (O95076 139-225 N203Q): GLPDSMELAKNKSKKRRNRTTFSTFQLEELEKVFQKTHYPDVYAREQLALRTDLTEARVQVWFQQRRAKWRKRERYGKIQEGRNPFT
Chain of ALX3 (Homo sapiens, UniProt O95076 139-225, N203S) (O95076 139-225 N203S): as the sequence (O95076 139-225 N203Q) above, with Q65S counted along it
Chain of ALX3 (Homo sapiens, UniProt O95076 139-225) (O95076 139-225): as the sequence (O95076 139-225 N203Q) above, with Q65N counted along it
Chain of ALX1 (Homo sapiens, UniProt Q15699 118-204, L144R) (Q15699 118-204 L144R): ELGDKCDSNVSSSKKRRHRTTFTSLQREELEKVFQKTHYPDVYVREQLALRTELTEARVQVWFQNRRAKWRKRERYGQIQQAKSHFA
Chain of MSX2 (P35548 130-214 R199I): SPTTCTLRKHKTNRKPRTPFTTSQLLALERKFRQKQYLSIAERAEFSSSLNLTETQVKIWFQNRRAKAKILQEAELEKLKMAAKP
Chain of ALX1 (Homo sapiens, UniProt Q15699 118-204) (Q15699 118-204): as the sequence (Q15699 118-204 L144R) above, with R27L counted along it
Chain of ALX1 (Homo sapiens, UniProt Q15699 118-204, L144V) (Q15699 118-204 L144V): as the sequence (Q15699 118-204 L144R) above, with R27V counted along it
Chain of HOXA2 (Homo sapiens, UniProt O43364 129-215, R185K) (O43364 129-215 R185K): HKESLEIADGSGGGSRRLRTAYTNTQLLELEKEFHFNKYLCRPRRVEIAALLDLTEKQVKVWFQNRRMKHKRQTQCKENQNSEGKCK
Chain of HOXA2 (Homo sapiens, UniProt O43364 129-215, R185T) (O43364 129-215 R185T): as the sequence (O43364 129-215 R185K) above, with K57T counted along it

GTCGATTA
binding signal (VENTX): 10.9 upbm affinity estimate (log intensity, higher = more binding, comparable within an allelic series)

AATCGGTC
binding signal (VENTX): 10.1 upbm affinity estimate (log intensity, higher = more binding, comparable within an allelic series)

ATCGATCA
binding signal (VENTX): 9.96 upbm affinity estimate (log intensity, higher = more binding, comparable within an allelic series)

TCTTATCA
binding signal (PAX4 [1]): 10.6 upbm affinity estimate (log intensity, higher = more binding, comparable within an allelic series)
binding signal (ALX3 [2]): 8.33 upbm affinity estimate (log intensity, higher = more binding, comparable within an allelic series)
binding signal (ALX3 [3]): 9.29 upbm affinity estimate (log intensity, higher = more binding, comparable within an allelic series)
binding signal (ALX3 [4]): 8.36 upbm affinity estimate (log intensity, higher = more binding, comparable within an allelic series)

AAATGGGT
binding signal (VENTX): 10.2 upbm affinity estimate (log intensity, higher = more binding, comparable within an allelic series)
binding signal (ALX3 [2]): 8.27 upbm affinity estimate (log intensity, higher = more binding, comparable within an allelic series)
binding signal (ALX3 [3]): 9.3 upbm affinity estimate (log intensity, higher = more binding, comparable within an allelic series)
binding signal (ALX3 [4]): 8.31 upbm affinity estimate (log intensity, higher = more binding, comparable within an allelic series)

CCGGTATC
binding signal (SIX6 [5]): 9.21 upbm affinity estimate (log intensity, higher = more binding, comparable within an allelic series)

GAGGGATC
binding signal (SIX6 [5]): 9.26 upbm affinity estimate (log intensity, higher = more binding, comparable within an allelic series)

CGATTAGA
binding signal (VENTX): 10.8 upbm affinity estimate (log intensity, higher = more binding, comparable within an allelic series)

GGGATCAC
binding signal (SIX6 [5]): 9.32 upbm affinity estimate (log intensity, higher = more binding, comparable within an allelic series)
binding signal (SIX6 [6]): 11.1 upbm affinity estimate (log intensity, higher = more binding, comparable within an allelic series)

ACGATCCG
binding signal (SIX6 [5]): 9.21 upbm affinity estimate (log intensity, higher = more binding, comparable within an allelic series)
binding signal (SIX6 [7]): 9.98 upbm affinity estimate (log intensity, higher = more binding, comparable within an allelic series)

ATCGATCG
binding signal (PAX4 [1]): 10.5 upbm affinity estimate (log intensity, higher = more binding, comparable within an allelic series)
binding signal (PAX4 [8]): 10 upbm affinity estimate (log intensity, higher = more binding, comparable within an allelic series)
binding signal (PAX4 [9]): 10.1 upbm affinity estimate (log intensity, higher = more binding, comparable within an allelic series)

ACGGATAA
binding signal (PAX4 [1]): 10.8 upbm affinity estimate (log intensity, higher = more binding, comparable within an allelic series)
binding signal (ALX1 [10]): 8.5 upbm affinity estimate (log intensity, higher = more binding, comparable within an allelic series)
binding signal (ALX1 [11]): 8.23 upbm affinity estimate (log intensity, higher = more binding, comparable within an allelic series)
binding signal (PAX4 [8]): 10.1 upbm affinity estimate (log intensity, higher = more binding, comparable within an allelic series)
binding signal (PAX4 [9]): 10.2 upbm affinity estimate (log intensity, higher = more binding, comparable within an allelic series)
binding signal (ALX1 [12]): 8.73 upbm affinity estimate (log intensity, higher = more binding, comparable within an allelic series)

CGATCCGC
binding signal (SIX6 [5]): 9.21 upbm affinity estimate (log intensity, higher = more binding, comparable within an allelic series)

AATCGTAT
binding signal (PAX4 [1]): 10.8 upbm affinity estimate (log intensity, higher = more binding, comparable within an allelic series)
binding signal (PAX4 [8]): 10.3 upbm affinity estimate (log intensity, higher = more binding, comparable within an allelic series)

GGATACCC
binding signal (SIX6 [5]): 9.29 upbm affinity estimate (log intensity, higher = more binding, comparable within an allelic series)

AAATCGGT
binding signal (VENTX): 9.94 upbm affinity estimate (log intensity, higher = more binding, comparable within an allelic series)

GATTTTCA
binding signal (PAX4 [1]): 10.7 upbm affinity estimate (log intensity, higher = more binding, comparable within an allelic series)

GAGGATCC
binding signal (SIX6 [5]): 9.19 upbm affinity estimate (log intensity, higher = more binding, comparable within an allelic series)

ACCGATCA
binding signal (VENTX): 9.96 upbm affinity estimate (log intensity, higher = more binding, comparable within an allelic series)

TCTGATCA
binding signal (PAX4 [1]): 10.5 upbm affinity estimate (log intensity, higher = more binding, comparable within an allelic series)
binding signal (PITX2): 9.44 upbm affinity estimate (log intensity, higher = more binding, comparable within an allelic series)
binding signal (PAX4 [8]): 9.89 upbm affinity estimate (log intensity, higher = more binding, comparable within an allelic series)
binding signal (PAX4 [9]): 9.94 upbm affinity estimate (log intensity, higher = more binding, comparable within an allelic series)
binding signal (PAX4 [13]): 9.94 upbm affinity estimate (log intensity, higher = more binding, comparable within an allelic series)

GGATCCCC
binding signal (SIX6 [5]): 9.23 upbm affinity estimate (log intensity, higher = more binding, comparable within an allelic series)

CTAATCAC
binding signal (VENTX): 11.7 upbm affinity estimate (log intensity, higher = more binding, comparable within an allelic series)
binding signal (HOXA2 [14]): 12.7 upbm affinity estimate (log intensity, higher = more binding, comparable within an allelic series)
binding signal (MSX2): 11.1 upbm affinity estimate (log intensity, higher = more binding, comparable within an allelic series)
binding signal (HOXA2 [15]): 13.3 upbm affinity estimate (log intensity, higher = more binding, comparable within an allelic series)

GGGATACC
binding signal (SIX6 [5]): 9.29 upbm affinity estimate (log intensity, higher = more binding, comparable within an allelic series)

ATTTTTAC
binding signal (PAX4 [1]): 10.5 upbm affinity estimate (log intensity, higher = more binding, comparable within an allelic series)

CGATACGC
binding signal (SIX6 [5]): 9.24 upbm affinity estimate (log intensity, higher = more binding, comparable within an allelic series)

TAGTCACA
binding signal (PAX4 [1]): 10.1 upbm affinity estimate (log intensity, higher = more binding, comparable within an allelic series)

GGGGATAC
binding signal (SIX6 [5]): 9.17 upbm affinity estimate (log intensity, higher = more binding, comparable within an allelic series)

ACGGATCG
binding signal (SIX6 [5]): 9.19 upbm affinity estimate (log intensity, higher = more binding, comparable within an allelic series)

CCGTATCC
binding signal (SIX6 [5]): 9.24 upbm affinity estimate (log intensity, higher = more binding, comparable within an allelic series)

AGGGGTCA
binding signal (NKX2-4): 11.2 upbm affinity estimate (log intensity, higher = more binding, comparable within an allelic series)

CCATATCG
binding signal (SIX6 [7]): 10.1 upbm affinity estimate (log intensity, higher = more binding, comparable within an allelic series)

ATATACTC
binding signal (SIX6 [7]): 10.7 upbm affinity estimate (log intensity, higher = more binding, comparable within an allelic series)
binding signal (SIX6 [16]): 10.4 upbm affinity estimate (log intensity, higher = more binding, comparable within an allelic series)

ACTAACTA
binding signal (PAX4 [1]): 10.8 upbm affinity estimate (log intensity, higher = more binding, comparable within an allelic series)
binding signal (PAX4 [8]): 10.1 upbm affinity estimate (log intensity, higher = more binding, comparable within an allelic series)
binding signal (PAX4 [9]): 10.1 upbm affinity estimate (log intensity, higher = more binding, comparable within an allelic series)
binding signal (PAX4 [13]): 10.2 upbm affinity estimate (log intensity, higher = more binding, comparable within an allelic series)

CGGATATA
binding signal (SIX6 [7]): 10.8 upbm affinity estimate (log intensity, higher = more binding, comparable within an allelic series)

CATATCGA
binding signal (SIX6 [7]): 10.2 upbm affinity estimate (log intensity, higher = more binding, comparable within an allelic series)

GTATCGAC
binding signal (SIX6 [7]): 9.96 upbm affinity estimate (log intensity, higher = more binding, comparable within an allelic series)

GGGGGATA
binding signal (SIX6 [7]): 10.8 upbm affinity estimate (log intensity, higher = more binding, comparable within an allelic series)

CGTATCAG
binding signal (SIX6 [7]): 10.2 upbm affinity estimate (log intensity, higher = more binding, comparable within an allelic series)

CGTATCGC
binding signal (SIX6 [7]): 10 upbm affinity estimate (log intensity, higher = more binding, comparable within an allelic series)

AATATACC
binding signal (SIX6 [7]): 10.9 upbm affinity estimate (log intensity, higher = more binding, comparable within an allelic series)

GTATCGAA
binding signal (SIX6 [7]): 10.2 upbm affinity estimate (log intensity, higher = more binding, comparable within an allelic series)

TATATCCA
binding signal (SIX6 [7]): 10.7 upbm affinity estimate (log intensity, higher = more binding, comparable within an allelic series)

ATCTATAC
binding signal (SIX6 [7]): 10.7 upbm affinity estimate (log intensity, higher = more binding, comparable within an allelic series)
binding signal (SIX6 [16]): 10.4 upbm affinity estimate (log intensity, higher = more binding, comparable within an allelic series)
binding signal (PAX4 [9]): 10.4 upbm affinity estimate (log intensity, higher = more binding, comparable within an allelic series)

CGACACCA
binding signal (SIX6 [7]): 9.52 upbm affinity estimate (log intensity, higher = more binding, comparable within an allelic series)

CGTATCGA
binding signal (SIX6 [7]): 10 upbm affinity estimate (log intensity, higher = more binding, comparable within an allelic series)

CGTTATGC
binding signal (PAX4 [1]): 10.3 upbm affinity estimate (log intensity, higher = more binding, comparable within an allelic series)
binding signal (PAX4 [13]): 9.97 upbm affinity estimate (log intensity, higher = more binding, comparable within an allelic series)

AAAACCAT
binding signal (PAX4 [1]): 10.5 upbm affinity estimate (log intensity, higher = more binding, comparable within an allelic series)
binding signal (PAX4 [9]): 9.98 upbm affinity estimate (log intensity, higher = more binding, comparable within an allelic series)
binding signal (PAX4 [13]): 10.1 upbm affinity estimate (log intensity, higher = more binding, comparable within an allelic series)
